In the library only some 3.6% were active in any assay of this set; here they are far more common.
IkB sig inh – IkB pathway inhibition in ABC-DLBCL cells; ABC-DLBCL IkBa-CBG/CBR dual luciferase ratio, 4 h; response scale: scaled: untreated 0%, proteasome inhibitor 100%; Potency, µM (titrated, usually from 57.1 µM), for the others: top-dose IkBa stabilization activation; 110,000 compounds, 0.04% hits; AID 445; active = well fitted curve in the direction sought with a large enough effect in the signal ratio, not every such curve was filed as active; inconclusive = small, poorly fitted or top-dose-only effect, or a change in a side signal; the % refers to the signal ratio;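 also: the direction sought is a rising ratio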
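Luminescence ratio of IκBα-fused green versus native red beetle luciferase in OCI-Ly3 cells, 4 h post-doxycycline with compound; red signal alone, scaled from basal (0%) to zero light (-100%), flagged nonspecific or cytotoxic effects.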
CRE Fsk mod – modulators of forskolin-stimulated CRE signaling in CHO cells; CHO CRE-bla reporter (cAMP response element driving beta-lactamase), forskolin EC10, beta-lactamase ratio; Potency, µM (doses to about 38.2 µM), inactives show top-dose activity change, negative = inhibition, most hits filed as activators; 71,000 compounds, 2.5% hits; AID 662; active = well fitted activation curve with a large enough effect in the signal ratio, with a control signal flat, not every such curve was filed as active; inconclusive = small, poorly fitted or top-dose-only effect, or effect the other way, or a change in a side signal; the % refers to the signal ratio; also: % of control where 0% means no effect
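Beta-lactamase reporter under a cAMP responsive element in CHO cells; compounds tested in titration series against EC10 NKH 477, 3 h at 37 °C. Read-out: CCF4 FRET ratio 460nm/530nm (excitation 405nm) giving %Activity, fitted to AC50.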
ALOX15 inhib – blocks human 15-lipoxygenase activity; P16050; purified 15hLO-1, xylenol orange hydroperoxide absorbance; Potency, µM (series often up to 57.1 µM), inactives show at the highest dose activity change, negative = inhibition, most hits filed as inhibitors; 74,000 compounds, 1.4% hits; AID 887; also: % is scaled to controls: 0 for no effect and ±100 for the full control effect; nearly all actives have a fitted effect of over 55% in size
Target sequence (P16050 whole entry, looked up): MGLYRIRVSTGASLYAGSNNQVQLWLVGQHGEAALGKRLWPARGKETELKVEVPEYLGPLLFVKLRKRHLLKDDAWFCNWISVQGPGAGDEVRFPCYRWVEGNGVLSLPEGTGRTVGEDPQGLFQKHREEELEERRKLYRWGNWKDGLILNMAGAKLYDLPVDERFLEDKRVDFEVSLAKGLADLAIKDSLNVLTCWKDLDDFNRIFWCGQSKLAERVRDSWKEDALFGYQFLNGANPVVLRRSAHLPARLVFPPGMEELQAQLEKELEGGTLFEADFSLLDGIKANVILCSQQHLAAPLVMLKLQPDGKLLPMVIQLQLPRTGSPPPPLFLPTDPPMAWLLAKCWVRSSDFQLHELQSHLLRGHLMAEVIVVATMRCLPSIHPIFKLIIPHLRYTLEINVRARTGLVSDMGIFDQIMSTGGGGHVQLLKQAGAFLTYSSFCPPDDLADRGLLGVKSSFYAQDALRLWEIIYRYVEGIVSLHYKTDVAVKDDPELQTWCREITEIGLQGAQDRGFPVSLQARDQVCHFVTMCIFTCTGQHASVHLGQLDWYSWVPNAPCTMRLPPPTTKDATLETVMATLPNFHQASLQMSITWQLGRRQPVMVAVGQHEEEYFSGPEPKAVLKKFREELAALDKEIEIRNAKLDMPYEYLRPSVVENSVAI
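40 nM 15hLO-1 + cpd, 15 min RT; start w/ 50 uM AA (final), 6 min RT; stop/detect w/ 200 uM XO + 300 uM Fe(II) in 50 mM H2SO4, 30 min; A573/A405. Buffer 25 mM Hepes pH 7.5, 0.01% Triton X-100. No-enzyme wells as negative control.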
Hsp90 Hop PPI – changes Hsp90-Hop TPR2A binding signal, up or down. AlphaScreen TPR2A-His6 binding biotin-Hsp90 C-terminal peptide. Potency, µM (top dose mostly 57 µM), for inactives: at the top dose activity change, negative = inhibition. 71,000 compounds, 0.44% hits. AID 595; active = well fitted curve in either direction with a large enough effect; inconclusive = small, poorly fitted or top-dose-only effect, or another doubt; also: % is scaled to controls: 0 for no effect and ±100 for the full control effect
Tau filament bind – tau filament binding. P10636. 71,000 compounds, 2% hits. recombinant tau filaments, thioflavin S fluorescence, 15 h; filaments grown with octadecylsulfate alongside compound. Potency, µM (doses to about 57.1 µM), inactives show top-dose activity change, negative = inhibition;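 also: % is scaled to controls: 0 for no effect and ±100 for the full control effect; actives lower thioflavin S fluorescence by blocking filaments or displacing dye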
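Recombinant tau protein (human, 1 uM final) plus 30 uM ODS in HEPES pH 7.4 with NaCl, DTT and thioflavine S. Compound present from the start; fluorescence at 510 nm after 15 h, 37 C.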
Numbers without * were called inactive; i = inactive; ? = inconclusive; . = not tested or not shown; ! = not active in a repeat; [ ] = another dose, or the depositor's remark. Unless noted, calls follow the shape of the dose curve; as a rule, active = well fitted curve in the direction sought with a large enough effect; inconclusive = small, poorly fitted or top-dose-only effect, or another doubt; inactive = no such curve, though single readings can be large; an effect the other way counts as inactive or inconclusive. Potency is read from the fitted curve at half-maximal effect.

SMILES | IkB sig inh | CRE Fsk mod | ALOX15 inhib | Hsp90 Hop PPI | Tau filament bind
COc1ccc(-c2c(=O)n(OCc3ccccn3)c3ccccc3[n+]2[O-])cc1OC | 1% | 23% | -15% | -30% | 2.5µM*
COc1ccc(-c2nnc(-c3cccs3)o2)cc1OC | ? | ? | -3% | -1% | 18%
COc1ccccc1CNc1ccnc(-c2ccc3c(c2)OCO3)n1 | 9%[11.4 µM] | 14% | 13µM* | 0% | 2%
C=CCc1c(C)nc(SC)nc1Nc1ccc(C(C)=O)cc1 | ? | 10µM* | -22% | 3% | 7%
CCCCSc1nc2c(c(=O)[nH]c(=O)n2C)n1CCc1ccccc1 | 5% | 10µM* | 1% | ? | 100%
CCNc1nc(N)nc(Oc2ccc(OCCOc3ccc(Cl)cc3Cl)nn2)n1 | 0% | 6.3µM* | -4% | -4% | -14%
COc1ccccc1CNc1cc(-c2c(C)noc2C)ncn1 | 4%[11.4 µM] | ? | 16% | -2% | 1%
Oc1cccc(Nc2ccccc2)c1 | 1% | -4% | -6% | -4% | -14%
Cc1ccc(-c2nn3c(=O)cc(CN4CCN(C(=O)/C=C/c5ccccc5)CC4)nc3s2)cc1 | 1% | . | . | . | .
Nc1ccc(-c2ccc3ccccc3n2)cc1 | . | . | -9% | . | .
Cc1nc2sc3c(c2c(=O)o1)CCCC3 | 2% | -19% | -3% | 3% | 8%
CCc1cccc(C)c1NC(=O)CCn1nc(C)c2c(C)n(-c3ccccc3)nc2c1=O | 0% | . | . | . | .
Cc1nc2sccn2c1-c1nc(C2CC2)c(C(=O)c2ccc3c(c2)NC(=O)CO3)s1 | 0% | 2.5µM* | -7% | 0% | 17%
CCOC(=O)c1c(-c2cccs2)csc1NC(=O)COC(=O)c1c(C)noc1C | ? | 2.5µM* | -12% | 16% | 6%
COc1cccc(-c2cc(C(=O)Nc3ccc(OC)cc3OC)no2)c1 | 0% | . | . | . | .
CCC(=O)N1CCc2cc(Br)cc(S(=O)(=O)N3CCCC(C(=O)NCc4ccccc4)C3)c21 (stereo unspecified) | -1% | . | . | . | .
COc1cccc(Cn2c(CNS(=O)(=O)c3ccc(F)c(Cl)c3)nc3cccnc32)c1 | 1% | . | . | . | .
CN(Cc1ccccc1)C(=O)CN(C1CCCCC1)S(C)(=O)=O | -2% | 4µM* | 8% | -9% | 24%
O=C(O)[C@@H](c1ccccc1)N1Cc2ccccc2C1=O | 3% | -17% | 7.9µM* | -2% | -4%
O=S(=O)(c1ccccc1)N1CCC[C@@]2(CCN(Cc3ccccc3)C2)C1 | 1%[11.4 µM] | -12% | 0% | -3% | -3%
O=C(c1cc2nc(-c3ccc(F)cc3)cc(C(F)(F)F)n2n1)N1CCCC1 | 1% | ? | 4%[11.4 µM] | -4%[11 µM] | -7%[11.4 µM]
CN1CCc2c(sc3c2C(=O)NC(c2cccs2)N3)C1 (stereo unspecified) | 2% | 13µM* | 3.2µM* | -8% | i
CCN(CC)c1nc(N(CC)CC)[nH]c(=O)n1 | -1% | ? | 13µM* | -1% | 5%
O=C(Cn1nnc2c(cnn2-c2ccc(F)cc2)c1=O)OC1CCCCC1 | ? | 16% | -9% | ? | 20µM*
COc1ccc(C)cc1Nc1cc(C)nc2nc(C)nn12 | -4% | 10µM* | 2% | 1% | -5%
SMILES | IkB sig inh | CRE Fsk mod | ALOX15 inhib | Hsp90 Hop PPI | Tau filament bind
COc1cc(N=Nc2cccc(S(N)(=O)=O)c2)c2ccccc2c1N | 8%[11.4 µM] | 2%[7.6 µM] | -25%[11.4 µM] | ? | 1.6µM*
CCn1cc(C(=O)N2CCN(c3cc(Cl)ccc3C)CC2)c(=O)c2cc(S(=O)(=O)N3CCCCC3)ccc21 | 0% | . | . | . | .
Cc1cc(C(=O)OCCO)c(C#N)c(N)n1 | 1% | ? | 1% | -4% | 3%
O=c1[nH]c2ccccc2n1CCCSCCCn1c(=O)[nH]c2ccccc21 | ? | -14% | -2% | -5% | 18%
Cn1c(=O)n(Cc2ccc(F)cc2)c(=O)c2c1nc1n2CCCN1C1CCCCC1 | -1% | 10µM* | -15% | -3% | -12%
CCOC(=O)c1ccccc1NC(=O)CSc1ccc(-c2cccs2)nn1 | -3% | . | . | . | .
Cc1sc2nc(SCC(=O)N(CCO)CCO)n(C3CCCCC3)c(=O)c2c1C | 4% | 13µM* | -2% | -3% | 101%
CC(=O)NCCn1c(C)cc2ccccc21 | 0% | ? | 6% | -4% | -26%
CCCCCn1c(CN2CCN(c3cccc(Cl)c3)CC2)nc2c1c(=O)[nH]c(=O)n2C | ? | 13µM* | -25% | -5% | 39%
Cc1cccc(-n2c(SCC(=O)Nc3nnc(C)s3)nnc2-c2ccoc2C)c1 | 1% | -2% | -16% | ? | 16µM*
COc1ccc(-n2c(=O)c(C)nc3cnc(Oc4ccccc4)nc32)cc1 | 1%[11.4 µM] | 2.5µM* | 5% | -3% | -7%
Cn1c(C(=O)Nc2ccc3c(c2)OCCO3)cc2c(=O)n(C)c3ccccc3c21 | 9% | 0.4µM* | -4% | -2%[2.3 µM] | i
COc1ccc(CCNC(=O)CSc2cc(=O)n(C)c3ccccc23)cc1OC | -4% | . | . | . | .
Cc1cccn2c(=O)c3cc(C(=O)Nc4ccc(Cl)c(Cl)c4)sc3nc12 | 1% | . | . | . | .
CCN1C(=O)c2ccccc2Sc2ccc(NC(=O)N3CCN(c4cc(C)ccc4C)CC3)cc21 | -1% | . | . | . | .
CC(C)c1nnc(NC(=O)c2cccs2)s1 | ? | 4% | ? | ? | -13%
CCOC(=O)c1cnn2c(C(F)(F)F)cc(-c3ccco3)nc12 | 1% | ? | 1% | 8% | -8%
CCc1nc(NCc2ccco2)c2oc3ccccc3c2n1 | 0% | 4µM* | -30% | -1% | 8%
CCCSc1nc2c(cnn2-c2ccc(C)cc2)c(=O)[nH]1 | -2% | 10µM* | -5% | -1% | 186%
Cc1csc(NC(=O)CSc2nc(C(C)C)nc3c2c(=O)n(C)c(=O)n3C)n1 | ? | 2.5µM* | -8% | -6% | 33%

Screening data from PubChem BioAssay.
